Results filed as inconclusive are left out. The source made the active and inactive calls. The calls were made as follows: active = hit-call score of the fitted dose curve at least 0.9, where 1 is the maximum; inconclusive = response in the unintended direction; inactive = score below 0.9.

Experiment [1] in a line: Tanguay_ZF_120hpf_JAW_legacy: (Legacy) Oregon State University Tanguay Lab 120 Hour Post-fertilization zebrafish Assay for Jaw Malformation (AID 2283638).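 As to AC50: active means more embryos with jaw malformation than DMSO controls.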 The method in brief: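 Steps: dechorionate 4 hpf embryos (pronase); plate 1/well at 6 hpf; add test chemical, 0.64% DMSO final; seal, cover, hold at 28C statically to 120 hpf; score jaw defect presence/absence microscopically. Dead embryos not scored.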

A short description of experiment [2]: Tanguay_ZF_120hpf_OTIC_legacy: (Legacy) Oregon State University Tanguay Lab 120 Hour Post-fertilization zebrafish Assay for Otic Vesicle Malformation (AID 2283639). Put shortly: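 Statically exposed wild-type 5D zebrafish embryos, kept sealed and dark at 28C through 120 hours post fertilization, were examined by brightfield microscopy for otic vesicle defects. Responses were recorded as present or absent and analysed relative to DMSO.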

The nature of experiment [3]: Tanguay_ZF_120hpf_BRAI_legacy: (Legacy) Oregon State University Tanguay Lab 120 Hour Post-fertilization zebrafish Assay for Brain Malformation (AID 2283641). Put shortly:
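Wild-type 5D larvae, static waterborne exposure to 120 hpf, 28C, 0.64% v/v DMSO. Brightfield scoring of brain defects, binary; dead embryos excluded. Positive ctrl 5uM trimethyltin chloride.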

Experiment [4] in a line: Tanguay_ZF_120hpf_PFIN_legacy: (Legacy) Oregon State University Tanguay Lab 120 Hour Post-fertilization zebrafish Assay for Pectoral Fin Malformation (AID 2283648).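 Also: each larva judged yes or no for fin defect by brightfield with dead larvae skipped.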 The method in brief: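 Pectoral fin malformation was recorded as a binary endpoint at 120 hpf in wild-type Tropical 5D larvae, which had been dechorionated and exposed statically from 6 hpf at 28C in 0.64% DMSO. Dead embryos were excluded.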

Experiment [5] in a line: Tanguay_ZF_120hpf_CFIN_legacy: (Legacy) Oregon State University Tanguay Lab 120 Hour Post-fertilization zebrafish Assay for Caudal Fin Malformation (AID 2283649). The method in brief:
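Binary presence or absence of caudal fin malformation at 120 hpf, read by brightfield microscopy, with DMSO as baseline. Larvae came from 5D wild-type embryos exposed statically from 6 hpf at 28C after pronase dechorionation.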

Experiment [6] can be described thus: Tanguay_ZF_120hpf_PIG_legacy: (Legacy) Oregon State University Tanguay Lab 120 Hour Post-fertilization zebrafish Assay for Pigmentation Malformation (AID 2283650). The method in brief: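 Pigment malformation recorded as a binary call at 120 hpf in zebrafish (Tropical 5D) exposed singly from 6 hpf after pronase dechorionation. Static, sealed, 28C exposure, 0.64% DMSO; mortality excludes scoring; positive-direction fit against DMSO.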

Experiment [7] is described as follows: Tanguay_ZF_120hpf_CIRC_legacy: (Legacy) Oregon State University Tanguay Lab 120 Hour Post-fertilization zebrafish Assay for Circulatory Malformation (AID 2283651). The method in brief: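 Embryos are dechorionated at 4 hpf, plated one per well at 6 hpf, then held under static exposure at 28C until 120 hpf. Malformations are recorded as binary calls; mortality excludes other endpoints.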

Experiment [8] can be described thus: Tanguay_ZF_120hpf_SWIM_legacy: (Legacy) Oregon State University Tanguay Lab 120 Hour Post-fertilization zebrafish Assay for Swim Bladder Malformation (AID 2283654).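 Also: swim bladder malformation in each larva scored yes or no under brightfield.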 Put shortly: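 Scoring is binary for swim bladder defects at 120 hpf, by brightfield inspection of zebrafish larvae. Embryos were exposed singly from 6 hpf after pronase dechorionation, at 28C with 0.64% DMSO; mortality excluded scoring.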

Experiment [9] has as its system Thyroperoxidase (TPO), gene 54314. As to the kind of experiment: CCTE_Simmons_AUR_rTPO: CCTE's Amplex UltraRed Assay for Thyroperoxidase (TPO) Inhibition, Simmons Lab (AID 2283662).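 As to AC50: potency for loss of signal meaning inhibition of peroxidase activity.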 Put shortly:
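Rat thyroid microsomes (5 ug protein) were incubated with test compound (8 concentrations, 5 nM–87.5 uM final, 0.5% DMSO), 25 uM Amplex UltraRed and 300 uM H2O2 in 200 mM phosphate buffer for 30 min at 37C in the dark; fluorescence read at 544/590 nm.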

Experiment [10] is described as follows: CCTE_Simmons_CellTiterGLO_HEK293T: Viability Assessment in CCTE's Assays for Thyroperoxidase (TPO) Inhibition, Simmons Lab (AID 2283665).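 As to AC50: cells exposed to compound for 24 h before readout; actives reduce ATP signal below DMSO vehicle meaning cytotoxicity.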 The method in brief:
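Cells were seeded overnight, then exposed to an eight-point series up to 87.5 uM final for 24 hours. CellTiter-Glo reagent was added and luminescence read after 20 min, giving ATP-based viability versus DMSO.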

Experiment [11] in a line: Tanguay_ZF_120hpf_TR_legacy: (Legacy) Oregon State University Tanguay Lab 120 Hour Post-fertilization zebrafish Assay for Touch Response (AID 2283667). Put shortly:
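Binary touch-response endpoint in larvae at 120 hpf after static waterborne exposure from embryo stage (28°C, 0.64% DMSO vehicle, 5 uM trimethyltin chloride as positive control); embryos dead at 24 or 120 hpf excluded; fitted as gain versus DMSO.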

Experiment [12] in a line: Tanguay_ZF_120hpf_PE_legacy: (Legacy) Oregon State University Tanguay Lab 120 Hour Post-fertilization zebrafish Assay for Pericardial Edema (AID 2283640). Put shortly:
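Embryos from wild-type 5D adults were staged, then dosed in 0.64% DMSO. They were kept sealed in the dark at 28C until 120 hpf. Pericardial edema was then recorded as present or absent.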

Experiment [13] is described as follows: Tanguay_ZF_120hpf_NC_legacy: (Legacy) Oregon State University Tanguay Lab 120 Hour Post-fertilization zebrafish Assay for Notochord and Tail Malformation (AID 2283656). The method in brief: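 Binary scoring of notochord distortion by brightfield microscopy; embryos dying were not scored. Wild-type Tropical 5D embryos, chorion removed, exposed singly and statically from 6 to 120 hpf, 28C, sealed, 0.64% DMSO.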

The nature of experiment [14]: Tanguay_ZF_120hpf_TRUN_legacy: (Legacy) Oregon State University Tanguay Lab 120 Hour Post-fertilization zebrafish Assay for Truncated Body (AID 2283655). Put shortly: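 Truncated body is recorded as a binary endpoint at 120 hpf by brightfield imaging of wild-type 5D larvae. Exposure runs statically from 6 hpf at 28C with 0.64% DMSO; embryos dying earlier are not scored.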

The nature of experiment [15]: Tanguay_ZF_120hpf_SOMI_legacy: (Legacy) Oregon State University Tanguay Lab 120 Hour Post-fertilization zebrafish Assay for Somite Malformation (AID 2283647). The method in brief: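 Read-out: presence or absence of somite malformation in 120 hpf larvae, gain-of-signal relative to DMSO baseline. Embryos lacked chorion (pronase, 4 hpf) and were exposed statically from 6 hpf at 28C; dead larvae not scored.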

With `CCc1ccc(O)c(C(C)(C)C)c1`, the outcome in experiment [1], in [2], in experiment [3], in experiment [4], in experiment [5] and in experiment [6] was inactive. Moreover, the outcome in experiment [7], in [8] and in experiment [11] was inactive. Besides, the AC50 (in general, the midpoint of the concentration-response curve, whichever way the signal moves) in [9] is 13 µM (active); in experiment [10], 12.6 µM (active).

Consider `Cc1ccc(S(=O)(=O)NC(=O)NN2CCCCCC2)cc1`, for which the call in [1], in experiment [2], in [12], in [3], in experiment [5] and in experiment [6] was inactive. Also, the call in [7], in [8], in experiment [13], in experiment [10] and in experiment [11] was inactive. For the same molecule, the AC50 in experiment [9] was 8.68 µM (active).

Take `CCCCCCCCCCCCCCCCOS(=O)(=O)O`: the molecule was classed as inactive in experiment [1], in experiment [2], in experiment [3], in experiment [4], in [5] and in experiment [6]. Besides, the outcome in experiment [7], in experiment [8], in experiment [9] and in experiment [11] was inactive. In experiment [10], the AC50 was 26.7 µM (active).

On to `CC(C)C(=O)Nc1ccc([N+](=O)[O-])c(C(F)(F)F)c1`, for which the result in experiment [1], in experiment [2], in [3], in experiment [5], in experiment [6] and in [7] was inactive. In addition, the result in experiment [8], in [14] and in experiment [11] was inactive.

Turning to `NC(N)=O`, the molecule was classed as inactive in [2], in experiment [5], in experiment [6], in experiment [8] and in [11].

Consider `COc1cc(C(C)C)c2c(c1)S(=O)(=O)N(COc1cc(=O)n3cccc(OCCN4CCCCC4)c3n1)C2=O`, for which the outcome in experiment [1], in [3], in experiment [4], in [5], in [7] and in experiment [8] was inactive. Moreover, the molecule was called inactive in [14] and in [11]. For the same molecule, the AC50 in experiment [2] is 15.3 µM (active).

In the case of `OCCNCCO`, the molecule was classed as inactive in experiment [1], in experiment [2], in experiment [3], in [5], in experiment [6] and in experiment [7]. Moreover, the molecule was called inactive in [8], in experiment [14] and in experiment [11].

As for `OCC(CO)(CO)CO`, the result in experiment [2], in [3], in experiment [5], in [6], in [7] and in [8] was inactive. In addition, the outcome in [13] and in experiment [11] was inactive.

Turning to `O=S(=O)(O)c1ccc(N=Nc2c(O)ccc3cc(S(=O)(=O)O)ccc23)cc1`, the outcome in [2], in [12], in [3], in [6], in experiment [7] and in experiment [8] was inactive. The molecule was called inactive in experiment [11].

As for `CCCCC(CC)C(=O)OCCOCCOCCOC(=O)C(CC)CCCC` (stereo not drawn), the outcome in [1], in experiment [2], in [3], in experiment [5], in experiment [6] and in experiment [7] was inactive. Also, the outcome in experiment [8] and in experiment [11] was inactive.

On to `CCCc1ccccc1`, for which the call in experiment [1], in experiment [2], in experiment [3], in experiment [5], in experiment [6] and in experiment [7] was inactive. Besides, the result in experiment [8] and in experiment [11] was inactive.

Regarding `O=C(O)c1cccc(C(=O)O)c1`, the molecule was called inactive in [1], in [2], in experiment [15], in [4], in [5] and in experiment [6]. Further, the result in experiment [7], in [8], in experiment [14], in experiment [13] and in experiment [11] was inactive.

`CCCCCCCCCC`: the result in experiment [1], in [2], in experiment [3], in [5], in experiment [6] and in experiment [7] was inactive. The outcome in [8] and in experiment [11] was inactive.

Regarding `CCOc1ccc2[nH]cc(C(=O)NCc3ccccc3)c(=O)c2n1`, the molecule was classed as inactive in experiment [1], in experiment [2], in experiment [3], in experiment [5], in experiment [6] and in experiment [7]. The molecule was classed as inactive in [11].

As to `CCCCCOC(C)=O`, the molecule was classed as inactive in [1], in experiment [2], in experiment [3], in experiment [5], in experiment [6] and in experiment [7]. Besides, the molecule was classed as inactive in experiment [8] and in experiment [11].

Consider `CCCCCCCCCCCCCCO`, for which the outcome in [1], in [2], in experiment [3], in experiment [5], in [7] and in experiment [8] was inactive. The molecule was classed as inactive in experiment [13] and in experiment [11].

As for `c1ccc2c(c1)-c1cccc3c1c-2cc1ccccc13`, the result in experiment [2], in experiment [3], in [15], in experiment [5], in experiment [6] and in experiment [7] was inactive. Also, the molecule was classed as inactive in experiment [8] and in experiment [11].

As for `CCCCCCCC1CCC(=O)O1` (stereo not drawn), the AC50 in experiment [1] is 40.3 µM (active). The outcome in [15], in experiment [5], in experiment [6], in experiment [7], in experiment [14] and in experiment [11] was inactive.

As to `CC(C)c1nnc2ccc(-c3ocnc3-c3cc(F)ccc3F)cn12`, the call in [2], in experiment [3], in experiment [4], in experiment [5], in experiment [6] and in experiment [7] was inactive. Also, the call in experiment [8], in [13] and in [11] was inactive.

Values taken from PubChem BioAssay (EPA / NIEHS).
